Where “and” joins values, the source holds several entries; their conditions need not be identical. Equal values may be shown once. The whole screen tested about 5,500 compounds, of which about 2,000 (36%) were called active. Not shown: some 18% with an inconclusive outcome. No stated cut-off is given here; in the data, active means normalized growth mostly below about 0.91 (no sharp cut-off); inconclusive means no clear call, values can overlap the other calls; inactive means mostly above about 0.92. This is one part of the list.
Assay: chemical genetic growth profiling, strain panel (AID 1159580);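 further: tested at 20 µM; growth read once vehicle control cultures reached saturation at 30 °C; 1 = growth at the plate median or of vehicle wells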
Conditions: S. cerevisiae deletion strains, growth OD

Measured: normalized growth

CC(=O)CCCCn1c(=O)c2c(ncn2C)n(C)c1=O
inactive: locus YAL013W, strain DEP1, stronger effect = lower value 1.02 | locus YAL021C, strain ccr4, stronger effect = lower value 1.01 | locus YAL026C, strain drs2, stronger effect = lower value 1.01 | locus YAL030W, strain snc1, stronger effect = lower value 1.01 | locus YAL040C, strain CLN3, stronger effect = lower value 1 | locus YBL061C, strain skt5, stronger effect = lower value 1.01 | locus YBR009C, strain hhf1, stronger effect = lower value 1.02 | locus YBR021W, strain FUR4, stronger effect = lower value 0.991 | locus YBR023C, strain chs3, stronger effect = lower value 1.01 | locus YBR171W, strain sec66, stronger effect = lower value 1.04 | locus YBR229C, strain ROT2, stronger effect = lower value 1.02 | locus YBR231C, strain swc5, stronger effect = lower value 1.03 | locus YBR279W, strain paf1, stronger effect = lower value 1 | locus YCL011C, strain gbp2, stronger effect = lower value 1.01 | locus YCL016C, strain dcc1, stronger effect = lower value 1.01 | locus YCL029C, strain bik1, stronger effect = lower value 1.01 | locus YCL061C, strain MRC1 (second series), stronger effect = lower value 1.01 | locus YCL061C, strain MRC1, stronger effect = lower value 1.01 | locus YCL069W, strain vba3, stronger effect = lower value 1 | locus YCR088W, strain abp1, stronger effect = lower value 1.01 | locus YDL005C, strain med2, stronger effect = lower value 1.01 | locus YDL035C, strain GPR1, stronger effect = lower value 1.01 | locus YDL040C, strain nat1, stronger effect = lower value 1.01 | locus YDL074C, strain BRE1, stronger effect = lower value 1.04 | locus YDL101C, strain DUN1, stronger effect = lower value 1.02 | locus YDL185W, strain tfp1, stronger effect = lower value 0.999 | locus YDL192W, strain arf1, stronger effect = lower value 1 | locus YDR001C, strain nth1, stronger effect = lower value 1.01 | locus YDR069C, strain doa4, stronger effect = lower value 1.03 | locus YDR101C, strain arx1, stronger effect = lower value 1.01 | locus YDR137W, strain rgp1, stronger effect = lower value 1.03 | locus YDR150W, strain NUM1, stronger effect = lower value 1.02 and 0.998 | locus YDR159W, strain sac3, stronger effect = lower value 1.03 | locus YDR162C, strain NBP2, stronger effect = lower value 1.01 | locus YDR195W, strain ref2 1.02 | locus YDR297W, strain sur2, stronger effect = lower value 1.01 | locus YDR318W, strain mcm21, stronger effect = lower value 0.993 | locus YDR334W, strain swr1, stronger effect = lower value 1.02 | locus YDR335W, strain msn5, stronger effect = lower value 1.01 | locus YDR363W, strain ESC2, stronger effect = lower value 1 | locus YDR388W, stronger effect = lower value 0.999 | locus YDR392W, strain spt3, stronger effect = lower value 1.02 | locus YDR502C, strain sam2, stronger effect = lower value 1.01 | locus YEL003W, strain gim4, stronger effect = lower value 1.01 | locus YEL037C, strain rad23, stronger effect = lower value 1.01 | locus YEL061C, strain CIN8 (second series), stronger effect = lower value 1.01 | locus YEL061C, strain CIN8, stronger effect = lower value 1.01 | locus YER002W, strain NOP16, stronger effect = lower value 1.03 | locus YER015W, strain faa2, stronger effect = lower value 1.02 | locus YER016W, strain bim1, stronger effect = lower value 1.01 | locus YER110C, stronger effect = lower value 0.992 | locus YER111C, strain swi4, stronger effect = lower value 1.03 | locus YER155C, strain BEM2 (second series), stronger effect = lower value 1.02 | locus YER155C, strain BEM2, stronger effect = lower value 1.01 | locus YER167W, strain BCK2, stronger effect = lower value 1 | locus YFR010W, strain ubp6, stronger effect = lower value 1.01 | locus YGL078C, strain dbp3, stronger effect = lower value 1.01 | locus YGL086W, strain mad1, stronger effect = lower value 1.01 | locus YGL167C, strain pmr1, stronger effect = lower value 1.02 | locus YGL173C, strain kem1, stronger effect = lower value 1.02 | locus YGL227W, strain vid30, stronger effect = lower value 1.01 | locus YGL240W, strain doc1, stronger effect = lower value 1.03 | locus YGL248W, strain PDE1, stronger effect = lower value 1.03 | locus YGL253W, strain hxk2, stronger effect = lower value 1.02 | locus YGR078C, strain PAC10, stronger effect = lower value 1.02 | locus YGR135W, strain pre9, stronger effect = lower value 0.967 | locus YGR229C, strain SMI1, stronger effect = lower value 1.02 | locus YGR252W, strain gcn5, stronger effect = lower value 0.983 | locus YHR013C, strain ard1, stronger effect = lower value 1.04 | locus YHR027C, strain rpn1, stronger effect = lower value 1.02 | locus YHR030C, strain SLT2, stronger effect = lower value 1.02 and 0.994 | locus YHR079C, strain IRE1 (second series), stronger effect = lower value 1.01 | locus YHR079C, strain IRE1, stronger effect = lower value 0.99 | locus YHR094C, strain hxt1, stronger effect = lower value 0.995 | locus YHR129C, strain ARP1, stronger effect = lower value 1.02 | locus YHR142W, strain chs7, stronger effect = lower value 1.01 | locus YHR200W, strain rpn10, stronger effect = lower value 1 | locus YIL066C, strain RNR3, stronger effect = lower value 1.03 | locus YIL073C, strain SPO22, stronger effect = lower value 0.971 | locus YIL125W, strain kgd1, stronger effect = lower value 0.999 | locus YIR030C, strain dcg1, stronger effect = lower value 1.01 | locus YJL092W, strain hpr5, stronger effect = lower value 1.01 | locus YJL095W, strain BCK1 (second series), stronger effect = lower value 1 | locus YJL095W, strain BCK1, stronger effect = lower value 1.03 and 0.986 | locus YJL115W, strain asf1, stronger effect = lower value 1.01 | locus YJL129C, strain trk1, stronger effect = lower value 1.03 | locus YJL134W, strain LCB3, stronger effect = lower value 1 | locus YJL154C, strain vps35, stronger effect = lower value 1.01 | locus YJL164C, strain tpk1, stronger effect = lower value 1.02 | locus YJL166W, strain qcr8, stronger effect = lower value 1.01 | locus YJL168C, strain set2, stronger effect = lower value 0.99 | locus YJL187C, strain SWE1 (second series), stronger effect = lower value 1.03 | locus YJL187C, strain SWE1, stronger effect = lower value 1.01 | locus YJR043C, strain POL32, stronger effect = lower value 1.04
